Experimental data published in PubChem BioAssay.
Several values for one entry are separate records, joined by “and”; a condition that tells them apart may be missing. Equal values may be shown once. Activity calls are given as the source filed them.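 The calls were made as follows, unless noted: active = compounds whose cell count with miR-34 switched on is under 0.7 times the count with it off; inactive = the rest.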

Legend:
[1] = viability loss with induced miR-34 in A549 – imaging, A549 dox-inducible miR-34, nuclei and caspase counts, primary screen (AID 1347080); details: A549 miR-34 inducible, Hoechst nuclei count, 48 h
[2] = MELAS cybrid and Rieske KO viability enhancers – cell-based, MELAS cybrids, Rieske KO mouse fibroblasts, CellTiter-Glo, primary screen (AID 1508586;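 active = mean z-score across replicates of 1.96 or higher in either the MELAS or the Rieske mutant cell line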;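 also: z relative to plate mean and SD of compound and empty wells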); details: low glucose
[3] = stronger effect = lower value, cell number ratio, induced over uninduced
[4] = measured here: relative caspase fold change +Dox/-Dox
[5] = measured here: total cells with miR-34 induction, stronger effect = lower value
[6] = measured here: total cells without miR-34 induction
[7] = MELAS cybrid survival, CellTiter-Glo 48 h, stronger effect = higher value
[8] = Rieske KO mouse fibroblast survival, CellTiter-Glo 72 h
Also: test concentration not given here.

Structure (SMILES)	fold change [1, 3]	fold change [1, 4]	cell count [1, 5]	cell count [1, 6]	z-score [2, 7]	z-score [2, 8]
CC1=NN(c2ccc(C(=O)O)cc2)C(=O)C1=Cc1ccc(-c2cc(C)c(C)cc2[N+](=O)[O-])o1	0.902 (inactive)	0.511	7310	8100	-0.321 (inactive)	0.107
NC(=O)C(CCC(F)(F)F)N(Cc1ccc(-c2ncon2)cc1F)S(=O)(=O)c1ccc(Cl)cc1 (configuration not stated)	0.918 (inactive)	0.873	6710	7310	-0.464 (inactive)	0.74
CC1(C)S[C@@H]2C(NC(=O)C(N)c3ccc(O)cc3)C(=O)N2C1C(=O)O (some centres not stated)	0.958 (inactive)	0.664	9670	10100	-0.365 (inactive)	0.721
Cc1ccc(-n2sc(=O)n(Cc3ccc(F)cc3)c2=O)cc1	0.959 (inactive)	0.337	8430	8790	-0.268 (inactive)	-0.132
CCCC(=O)O[C@@]1(C(=O)COC(C)=O)CC[C@H]2[C@@H]3CC(F)C4=CC(=O)C=C[C@]4(C)[C@]3(F)C(O)C[C@@]21C (some centres not stated)	0.767 (inactive)	1.77	5160	6730	-0.0529 (inactive)	-0.145
COC(=O)C1C(O)CC[C@H]2CN3CCc4c([nH]c5ccccc45)[C@@H]3C[C@H]12 (some centres not stated)	0.892 (inactive)	0.762	8840	9910	-0.303 (inactive)	0.721
N=c1ccn2c(n1)OC1C(O)C(CO)OC12 (configuration not stated)	1.07 (inactive)	0.814	2350	2200	0.074 (inactive)	0.000793
CC(C)Oc1ccc(-c2cnc3c(-c4ccnc5ccccc45)cnn3c2)cc1	0.806 (inactive)	0.45	5470	6780	-0.164 (inactive)	0.555
C=C1C(=CC=C2CCC[C@@]3(C)[C@H]2CC[C@H]3C(C)C=CC(C)C(C)C)CC(O)CC1O (some centres not stated)	0.932 (inactive)	0.78	7360	7890	-0.45 (inactive)	1.18
CCn1c2ccccc2c2cc(Nc3ccnc(NCCCN4CCOCC4)n3)ccc21	1.23 (inactive)	0.454	2810	2280	-0.307 (inactive)	0.428
CC(C)=CCC[C@](C)(OC1OC(COC2OCC(O)C(O)C2O)C(O)C(O)C1O)C1CC[C@]2(C)[C@@H]1C(O)C[C@H]1[C@@]3(C)CCC(OC4OC(CO)C(O)C(O)C4O)C(C)(C)[C@@H]3CC[C@]12C (some centres not stated)	0.96 (inactive)	0.422	7600	7910	-0.238 (inactive)	0.0165
CN1CC(=O)N2C(c3ccc4c(c3)OCO4)c3[nH]c4ccccc4c3C[C@@H]2C1=O (some centres not stated)	0.882 (inactive)	0.922	6530	7410	-0.417 (inactive)	0.533
CCC(C)CC(C)CCCCCCCCC(=O)NC1CC(O)C(NCCN)NC(=O)[C@@H]2C(O)CCN2C(=O)[C@@H](C(O)CCN)NC(=O)[C@H](C(O)C(O)c2ccc(O)cc2)NC(=O)[C@@H]2CC(O)CN2C(=O)[C@H](C(C)O)NC1=O (some centres not stated)	0.95 (inactive)	0.316	7980	8400	-0.141 (inactive)	0.0344
C[N+]1(C)[C@@H]2CC(OC(=O)C(O)(c3cccs3)c3cccs3)C[C@H]1C1OC12 (some centres not stated)	0.933 (inactive)	0.479	9300	9960	-0.398 (inactive)	-0.0197
COC(=O)C1C(OC)C(OC(=O)c2cc(OC)c(OC)c(OC)c2)C[C@@H]2CN3CCc4c([nH]c5cc(OC)ccc45)[C@H]3C[C@H]12 (some centres not stated)	0.925 (inactive)	0.845	7190	7770	-0.484 (inactive)	0.995
COC(=O)NC(C(=O)NC(Cc1ccccc1)C(O)CN(Cc1ccc(-c2ccccn2)cc1)NC(=O)C(NC(=O)OC)C(C)(C)C)C(C)(C)C (configuration not stated)	0.891 (inactive)	0.981	6490	7280	-0.349 (inactive)	0.446
CC(=O)Nc1ccc(NC(=S)NC(=O)c2ccc(C(C)(C)C)cc2)cc1	1 (inactive) and 1.05 (inactive)	1.21 and 0.561	1820 and 1680	1820 and 1600	-0.38 (inactive)	0.0517
O=CC(O)C(O)C(O)CO (configuration not stated)	0.913 (inactive)	0.975	7900	8650	0.55 (inactive)	-0.188
CCOc1ccccc1OC(c1ccccc1)[C@H]1CNCCO1 (some centres not stated)	0.858 (inactive)	1.73	8800	10300	-0.71 (inactive)	-0.166
O=C(Oc1cc(S(=O)(=O)c2ccccc2)ccc1[N+](=O)[O-])c1ccc(Cl)cc1	0.897 (inactive)	0.914	8540	9520	-0.507 (inactive)	-2.16
C=CC1=C(C(=O)O)N2C(=O)[C@H](NC(=O)C(=NO)c3csc(N)n3)[C@H]2SC1	0.881 (inactive)	1.23	7750	8790	-0.382 (inactive)	0.812
CC(O)=C(C#N)C(=O)Nc1ccc(C(F)(F)F)cc1	0.904 (inactive)	1.22	7860	8690	-0.297 (inactive)	-0.28
